Source: the supplement of paper PMC6555819

Key:
Experiment in all cases: PBM binding z-score (relative to random genomic background probes); higher = stronger binding; sequences stand for … in GC…GCGATTGACAGCGTAGAATGAAGG
[1] = system: RARb homodimer (NR concentration 270 nM)
Summary of the method: (§1)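 Binding z-scores take random background probes as their reference. They come from custom Agilent 4×180K protein-binding microarrays incubated 1 h with ligand-free nuclear receptor dimers, with antibodies against each partner (one per run) detecting binding. Scanned fluorescence was regression-normalized.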

[2] = system: RARg:RXRa (NR concentration 270 nM, RXRa partner concentration 90 nM)
Summary of the method: as §1

[3] = system: RARg homodimer (NR concentration 270 nM)
Summary of the method: as §1

[4] = system: RXRa DBDmut IVT, anti-RXR (DBD mutation: RXRa K156A/R161A, NR concentration 90 nM)
Summary of the method: as §1

[5] = system: RXRa homodimer (NR concentration 180 nM)
Summary of the method: as §1

[6] = system: THRa:RXRa (NR concentration 90 nM, RXRa partner concentration 90 nM)
Summary of the method: as §1

[7] = system: THRa homodimer (NR concentration 90 nM)
Summary of the method: as §1

[8] = system: VDR homodimer (NR concentration 270 nM)
Summary of the method: as §1

Sequence	PBM binding z-score [1]	PBM binding z-score [2]	PBM binding z-score [3]	PBM binding z-score [4]	PBM binding z-score [5]	PBM binding z-score [6]	PBM binding z-score [7]	PBM binding z-score [8]
GCTTATAGATCAAGGTTAAGAAAGACTAAGCTAA	0.33	0.377	0.552	0.345	0.835	1.32	0.0443	-0.265
CCTATTAGTTGACCATAAGGGCAACCAAAGCTCG	2.24	1.55	1.14	0.788	0.828	2.02	1.47	0.747
CGTCCAAGGTCAGCAGGTCAGTGAGAGCGACGTG	5.13	6.35	6.67	2.46	5.29	4.01	2.56	1.93
CGAACTAGGTCTAGGACAGTGAATCTCCGCACGC	-0.234	-0.33	-0.233	0.104	-0.217	0.316	0.0986	-0.409
TCTTGTAAATCAAGCAGGTTAAGAAAGCCTGAGT	0.102	0.0304	-0.176	0.73	0.26	0.147	-0.571	-0.0324
GCAGACAGGTGAAACGCAGGTAACTGAGGGTGGC	0.0628	0.86	0.142	-0.51	0.568	1.06	-0.377	-0.727
AGAACGAGGGCACGCTGACTTGATAGCAGAGTAG	1.15	1.84	1.95	1.66	1.34	1.76	-0.184	0.649
AGTCAAAGTTCAGGAAGAGGTAACGTAAAGCACG	3.02	5.33	4.81	2.79	2.93	2.91	0.341	1.81
GCTTACGGTTCAAAGGTTATAGCATGAATAGAAT	1.54	3.57	1.39	2.62	7.16	2.59	0.09	2.52
CCTCAAAGTTCAAGGTAACGTAACAGAAAGCAGC	4.13	5.48	6.39	4.29	4.44	3.32	1.79	3.65
ACTAGCAGGCCAAGTTTGGGTCACTCGAACAAAG	2.15	2.31	1.59	-0.0795	0.694	2.42	0.889	0.0508
TAGCGTAGGTCATTCAGGGGCCAGTATAGAAAGC	3.37	6.52	5.07	1.79	3.93	3.56	-0.427	1.25
ACTAGCAGGCCAAGTTTGGGACACTCAAACAAAG	0.289	0.191	0.555	-0.499	-0.592	1.45	0.404	-0.549
ATATGTAGGTTAAGGGTCATTCATGTTGGTTCGC	4.2	4.74	3.5	2.3	6.14	3.43	1.52	4.27
GCAGACGGGTGAAACGCAGGTAACTCAGGGTGGC	-0.28	0.482	-0.283	-1.07	0.49	1.3	-0.706	-0.68
CCGACTTGGGCAAGGTTACCATAACGCACAGCCA	0.919	0.796	0.586	0.164	1.05	1.17	0.449	0.117
CGAACTAGGTCAGAAAAGGACAGTGAAGGATGAT	2.62	2.78	3.84	0.166	0.978	3.91	0.0421	-0.122
TCGAGTAGGTTCGTCGGGGCATTCAGCCAACATA	0.49	0.1	-0.361	2.31	0.365	0.871	0.192	2.33
AGAATGAGGTTAAGATCAGGGATACAGAATACAT	1.26	2.17	1.83	1.17	2.45	2.78	1.25	0.506

Sequence	PBM binding z-score [1]	PBM binding z-score [2]	PBM binding z-score [3]	PBM binding z-score [4]	PBM binding z-score [5]	PBM binding z-score [6]	PBM binding z-score [7]	PBM binding z-score [8]
ACTTACGGGTCAACTAGGTTATAGCACGCGTATA	3.63	5.71	5.16	2.08	5.82	3.52	0.857	2.03
ATCGAAAGGTCGCCGAGGTGAGTATACACCGTTT	3.6	4.9	5.02	1.78	5.24	4.1	1.17	1.53
CCTAGTGGGCCACGAAAGGTCATTGATTCAGTGA	4.68	4.71	4.64	0.0516	5.09	3.82	0.453	1.99
TCTAGTTGGTTAAAGGTCACACACTCGAAATGCG	5.19	6.13	5.53	2.21	6.72	4.02	2.69	2.78
GATACAGGGTCAGCTAGAGGCCAGAATATGGAAA	3.01	6.5	4.78	1.32	4.12	3.04	0.498	1
CGTTACGGGTCACTCCAGGTTATAGCATCGGAGT	3.08	4.49	4.8	1.5	4.86	4.97	0.567	1.17
TAGCCTAGGTCCTTGGGCCAGTATAGTACGCATC	-0.937	-0.412	-0.296	-1.27	-0.549	-0.732	-1.37	-1.06
ACTAGCAGGCCAAGCGTCACTCAAGATTAGTCCG	-0.0548	-0.358	0.0982	-0.131	-0.281	-0.489	-0.737	-1.26
ACTTACGTGTCAACGAGGTTATAGCACGCGTATA	1.17	1.44	1.18	0.532	1.38	1.99	0.476	0.875
AATACAGGGTCATCGTAGGCCTGAGTACGCACAG	3.36	5.59	4.89	3.34	6.77	4.2	1.25	3.73
TCATATAGGTAATACAGGTGATAGTCGGCATCTA	0.0336	0.618	0.526	1.57	0.945	0.371	0.0861	-0.0181
CGTCGAAGGTCAAGGTCAGTGAAAGAGACTCGAA	5.05	6.76	7.33	2.59	6.08	3.98	2.07	1.98
TAGAGTAGGTTACCAATGGGGCATTCAGCTTTCT	1.09	1.76	1.12	0.201	0.73	0.389	-0.222	-0.0971
TCAGACAGGTGAAAGTAACTCAGGTACGCAGTCG	0.326	0.474	0.598	1.01	0.974	0.472	-0.0578	-0.0124
TCATATAGGTAAAAGGTGCAAGTCGGTGTGGTAA	0.775	0.469	0.207	1.9	1.27	0.295	-0.18	0.772
CCTATTAATTGACCATAAGGGCAACCGAAGCTCG	1.91	0.926	1.1	0.931	0.841	1.63	1.81	1.85
TCGAGTAGGTTAGCGGCATTCAGAATGGCGTCGA	-0.725	-0.482	-0.458	-0.267	0.000996	-0.647	-0.985	-0.691
GCATATAGGTAATACAAGGCGAAAGTCCGATTGT	-0.287	0.107	0.326	0.52	0.182	2.28	-0.176	-0.0927
CACACTAGGTCACCGGAAGGTCAAAGTCCGCATG	5.83	8.21	7.39	2.24	6.53	4.79	3.54	3.61

Sequence	PBM binding z-score [1]	PBM binding z-score [2]	PBM binding z-score [3]	PBM binding z-score [4]	PBM binding z-score [5]	PBM binding z-score [6]	PBM binding z-score [7]	PBM binding z-score [8]
CCTTACGGGTCAAGGTTATAGAACGGGTGGTACG	3.67	4.92	4.97	0.482	5.58	3.02	0.782	1.14
ATATGTAGGTTTTCGGGTCATTCAGTTTGCGCAT	2.88	2.43	1.72	1.88	3.57	3.89	4.22	4.55
CCAGACAGGTGAAAGGTTACTCAGTCTGGTACGC	1.91	3.02	1.52	0.385	4.22	1.72	0.13	0.149
GCTAGCAGGCCATTGGGGTCACTCAATGACGGGC	3.44	3.98	3.1	0.8	4.7	3.84	2.39	4.55
AGAATGAGGTTATTAAGATTAGGGAATTGCGGTC	0.809	1.27	0.836	2	1.72	2.05	0.933	1.29
GGATATAGGTAATACAAGGTGAAAGTCCGATTGT	1.38	0.879	0.935	0.283	0.977	4.46	1.64	0.913
CCTTGCGGGTCACGAGGTTATAGCACGACGAGCG	3.64	5.78	5.02	1.62	6.53	3.68	1.34	1.93
ACAGACAGGTGATAAAGGTAACTCAGGCTATCAT	0.459	0.384	0.498	-0.109	0.225	1.15	-0.0543	-0.632
ACTTACGGTTCAACGAGGTTATAGCACGCGTATA	1.54	2.25	1.14	3.49	3.22	3.06	0.878	5.32
TTACCCAGGTGAAGGTCGTTGATCCCTCTGTAGA	1.33	0.65	0.626	-0.428	1.31	1.91	0.888	1.26
CCAGACAAGTGAAAGGTAACTCAGTCTGGTACGC	0.344	0.201	0.303	0.272	0.604	0.291	-0.287	0.0715
TCTAGTTGGTCAAAGGTCACACACTCGAAATGCG	5.02	7.09	6.36	2.05	7.71	4.06	1.95	2.94
ATCGAAAGGTCGAGAGGTGAGTATACAGAAAGGC	3	4.69	4.09	0.518	4.53	2.37	-0.0205	0.542
CGTCAAATTTCAACTAAGGTAACGTAAAGCACGC	0.545	0.344	0.568	0.715	0.436	2.71	1.89	0.604
CCTCCAAGGTCAAAGGTCAGTGAAGAGATGACGG	5.51	8.61	7.7	3.97	10	4.65	2.63	3.92
CCTACTGGGGCAGAAAGGTTACCATACCATCCGG	2.22	1.62	1.59	-1.01	1.56	0.807	-0.439	-0.187
TCTGCTATGTCAGTTGGTCAGCTAACGAGCTGCC	0.0404	-0.0925	-0.134	0.0834	-0.0847	-0.538	-1.16	-0.982
GCTCGGAGGACAAGGTCGGAGCTTTGTCCGTAGA	0.998	0.842	1.11	-0.395	0.103	1.37	0.277	-0.608
